Experimental data taken from paper PMC7862700, “An all-to-all approach to the identification of sequence-specific readers for epigenetic DNA modifications on cytosine”.

Key:
Experiment in all cases: DAPPL (digital affinity profiling via proximity ligation, sequencing); 10 mM Tris-HCl pH 7.5, 50 mM NaCl, 1 mM DTT, 4% glycerol, room temperature, 30 min; GST-TFs on glutathione beads, 16-mer random dsDNA library, 0.1% formaldehyde crosslink after washing; high values mean tight binding
Conditions in all cases: protein: recombinant; tags: N-terminal GST; dsDNA, one strand shown
ELK1 = biological target: T1, ELK1 (Homo sapiens, UniProt P19419 1-428)
T1 sequence: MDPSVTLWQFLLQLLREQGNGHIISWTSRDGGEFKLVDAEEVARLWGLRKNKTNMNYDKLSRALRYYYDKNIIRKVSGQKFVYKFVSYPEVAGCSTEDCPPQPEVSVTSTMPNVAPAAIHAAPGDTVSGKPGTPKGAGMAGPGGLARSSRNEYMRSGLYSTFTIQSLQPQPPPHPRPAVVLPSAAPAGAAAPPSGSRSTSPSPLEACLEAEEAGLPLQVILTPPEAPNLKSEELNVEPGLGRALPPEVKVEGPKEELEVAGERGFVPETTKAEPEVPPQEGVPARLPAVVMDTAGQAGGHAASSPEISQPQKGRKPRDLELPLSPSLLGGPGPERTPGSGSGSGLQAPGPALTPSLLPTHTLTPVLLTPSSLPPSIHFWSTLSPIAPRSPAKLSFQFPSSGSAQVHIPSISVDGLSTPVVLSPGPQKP
Method in brief: (§1)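 Pools were built from human transcription factors expressed in yeast as GST fusions, captured on glutathione beads and DNA-barcoded, along with a tag-only sample. Incubation with 200 nmole of a 16-mer random double-stranded DNA library lasted 30 min at room temperature in Tris/NaCl/DTT/glycerol buffer, and was followed by washing, 0.1% formaldehyde crosslinking, proximity ligation, PCR amplification and Illumina NextSeq500 sequencing. Binding signal is the quotient of each hexamer's read frequency for a factor and its frequency for the tag-only sample.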

GABPA = biological target: T2, GABPA (Homo sapiens, UniProt Q06546 1-454)
T2 sequence: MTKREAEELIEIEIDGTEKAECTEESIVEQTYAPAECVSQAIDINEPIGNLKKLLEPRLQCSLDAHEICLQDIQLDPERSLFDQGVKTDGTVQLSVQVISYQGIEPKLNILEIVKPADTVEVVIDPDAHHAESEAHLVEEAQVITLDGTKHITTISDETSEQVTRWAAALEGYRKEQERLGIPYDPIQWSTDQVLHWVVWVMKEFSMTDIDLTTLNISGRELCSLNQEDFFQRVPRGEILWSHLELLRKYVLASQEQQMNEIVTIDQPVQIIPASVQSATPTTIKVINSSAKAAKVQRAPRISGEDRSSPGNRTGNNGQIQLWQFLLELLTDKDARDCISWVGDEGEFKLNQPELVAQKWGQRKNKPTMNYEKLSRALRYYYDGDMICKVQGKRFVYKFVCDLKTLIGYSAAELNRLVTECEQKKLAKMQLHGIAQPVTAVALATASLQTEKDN
Method in brief: as §1

ERG = biological target: T3, ERG (Homo sapiens, UniProt P11308 1-479)
T3 sequence: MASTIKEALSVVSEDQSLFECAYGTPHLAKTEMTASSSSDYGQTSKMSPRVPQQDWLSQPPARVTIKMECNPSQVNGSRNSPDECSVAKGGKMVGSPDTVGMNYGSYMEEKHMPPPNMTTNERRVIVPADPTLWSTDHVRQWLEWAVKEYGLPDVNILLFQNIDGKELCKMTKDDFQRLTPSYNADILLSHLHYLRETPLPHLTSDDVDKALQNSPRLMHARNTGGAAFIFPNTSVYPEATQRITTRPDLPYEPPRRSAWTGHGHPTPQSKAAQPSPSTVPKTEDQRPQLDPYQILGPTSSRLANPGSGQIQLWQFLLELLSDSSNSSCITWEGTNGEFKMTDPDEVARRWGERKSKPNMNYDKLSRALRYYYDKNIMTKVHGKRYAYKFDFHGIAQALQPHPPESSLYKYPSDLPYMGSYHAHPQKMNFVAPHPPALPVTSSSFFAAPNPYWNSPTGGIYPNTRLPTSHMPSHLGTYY
Method in brief: as §1

ELF1 = ELF1 (Homo sapiens, UniProt P32519 1-619)
Method in brief: as §1

EHF = biological target: T4, EHF (Homo sapiens, UniProt Q9NZC4 1-300)
T4 sequence: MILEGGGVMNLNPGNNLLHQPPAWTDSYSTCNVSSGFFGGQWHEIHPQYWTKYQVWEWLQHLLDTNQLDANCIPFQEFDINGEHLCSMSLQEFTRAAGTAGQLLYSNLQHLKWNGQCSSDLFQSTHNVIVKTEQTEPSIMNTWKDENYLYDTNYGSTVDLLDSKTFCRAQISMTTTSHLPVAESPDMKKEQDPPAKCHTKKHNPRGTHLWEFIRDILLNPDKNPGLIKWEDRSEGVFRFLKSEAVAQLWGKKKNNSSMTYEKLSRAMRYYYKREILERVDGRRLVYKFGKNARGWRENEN
Method in brief: as §1

SPI1 = SPI1 (Homo sapiens, UniProt P17947 1-270)
Method in brief: as §1

SPIB = SPIB (Homo sapiens, UniProt Q01892 1-262)
Method in brief: as §1

FEV = biological target: T5, FEV (Homo sapiens, UniProt Q99581 1-238)
T5 sequence: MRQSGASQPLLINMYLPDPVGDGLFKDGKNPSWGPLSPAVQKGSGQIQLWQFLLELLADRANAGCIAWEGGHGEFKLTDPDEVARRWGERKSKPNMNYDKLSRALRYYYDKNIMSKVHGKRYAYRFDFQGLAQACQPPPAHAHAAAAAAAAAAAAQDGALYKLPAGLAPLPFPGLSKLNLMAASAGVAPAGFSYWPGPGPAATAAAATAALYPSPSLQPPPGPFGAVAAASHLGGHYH
Method in brief: as §1

ETV5 = ETV5 (Homo sapiens, UniProt P41161 1-510)
Method in brief: as §1

ELF4 = ELF4 (Homo sapiens, UniProt Q99607 1-663)
Method in brief: as §1

ELK4 = biological target: T6, ELK4 (Homo sapiens, UniProt P28324-2 1-405)
T6 sequence: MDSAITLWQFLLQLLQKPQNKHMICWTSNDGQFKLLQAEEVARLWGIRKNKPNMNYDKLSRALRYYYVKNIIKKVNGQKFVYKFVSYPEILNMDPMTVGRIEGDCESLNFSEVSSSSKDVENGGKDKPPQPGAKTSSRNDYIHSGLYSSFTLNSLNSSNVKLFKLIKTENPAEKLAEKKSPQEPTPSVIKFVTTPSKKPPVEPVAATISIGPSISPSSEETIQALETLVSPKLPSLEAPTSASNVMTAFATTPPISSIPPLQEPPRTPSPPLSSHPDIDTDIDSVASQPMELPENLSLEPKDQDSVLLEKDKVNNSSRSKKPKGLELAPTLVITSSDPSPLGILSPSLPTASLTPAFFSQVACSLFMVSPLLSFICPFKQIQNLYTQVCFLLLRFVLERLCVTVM
Method in brief: as §1

ETV1 = ETV1 (Homo sapiens, UniProt P50549 1-477)
Method in brief: as §1

ERF = biological target: T7, ERF (Homo sapiens, UniProt P50548 1-548)
T7 sequence: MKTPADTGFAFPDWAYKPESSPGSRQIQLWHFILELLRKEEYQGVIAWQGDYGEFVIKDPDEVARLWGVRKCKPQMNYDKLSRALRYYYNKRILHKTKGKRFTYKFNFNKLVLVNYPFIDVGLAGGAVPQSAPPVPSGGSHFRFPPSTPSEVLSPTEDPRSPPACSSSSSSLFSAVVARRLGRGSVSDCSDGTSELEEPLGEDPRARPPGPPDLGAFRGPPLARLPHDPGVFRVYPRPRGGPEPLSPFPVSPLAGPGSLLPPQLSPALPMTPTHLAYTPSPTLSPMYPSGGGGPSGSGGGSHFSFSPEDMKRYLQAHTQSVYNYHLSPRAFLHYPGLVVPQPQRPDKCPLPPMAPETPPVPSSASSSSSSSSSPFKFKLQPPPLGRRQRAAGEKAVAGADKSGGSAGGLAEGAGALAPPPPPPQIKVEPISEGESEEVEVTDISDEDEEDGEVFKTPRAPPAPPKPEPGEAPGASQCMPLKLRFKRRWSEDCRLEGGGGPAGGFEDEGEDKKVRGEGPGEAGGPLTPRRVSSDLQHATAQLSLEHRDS
Method in brief: as §1

ETV3L = biological target: T8, ETV3L (Homo sapiens, UniProt Q6ZN32 1-361)
T8 sequence: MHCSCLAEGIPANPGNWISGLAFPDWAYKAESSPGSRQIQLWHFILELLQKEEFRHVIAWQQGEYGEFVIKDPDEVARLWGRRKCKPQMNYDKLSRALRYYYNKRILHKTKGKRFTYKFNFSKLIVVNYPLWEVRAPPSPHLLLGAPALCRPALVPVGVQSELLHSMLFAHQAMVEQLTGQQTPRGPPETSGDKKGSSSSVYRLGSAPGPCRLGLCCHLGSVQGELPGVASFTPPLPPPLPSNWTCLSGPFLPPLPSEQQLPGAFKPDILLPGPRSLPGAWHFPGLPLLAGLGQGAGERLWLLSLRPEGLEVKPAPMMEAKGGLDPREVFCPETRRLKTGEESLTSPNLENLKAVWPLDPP
Method in brief: as §1

ETS2 = biological target: T9, ETS2 (Homo sapiens, UniProt P15036 1-469)
T9 sequence: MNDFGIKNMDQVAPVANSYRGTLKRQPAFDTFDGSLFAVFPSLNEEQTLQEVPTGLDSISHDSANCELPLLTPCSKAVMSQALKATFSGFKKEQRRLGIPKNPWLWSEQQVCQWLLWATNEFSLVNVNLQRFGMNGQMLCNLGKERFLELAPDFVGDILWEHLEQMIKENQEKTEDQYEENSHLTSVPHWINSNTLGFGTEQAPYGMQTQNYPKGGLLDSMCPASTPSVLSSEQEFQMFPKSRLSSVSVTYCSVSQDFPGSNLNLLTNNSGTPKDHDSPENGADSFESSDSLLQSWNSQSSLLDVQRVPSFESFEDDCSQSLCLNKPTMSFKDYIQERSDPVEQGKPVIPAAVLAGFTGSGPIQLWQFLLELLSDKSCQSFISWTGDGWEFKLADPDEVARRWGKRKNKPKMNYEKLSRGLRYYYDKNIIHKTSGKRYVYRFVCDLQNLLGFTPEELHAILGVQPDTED
Method in brief: as §1

SPDEF = biological target: T10, SPDEF (Homo sapiens, UniProt O95238 1-335)
T10 sequence: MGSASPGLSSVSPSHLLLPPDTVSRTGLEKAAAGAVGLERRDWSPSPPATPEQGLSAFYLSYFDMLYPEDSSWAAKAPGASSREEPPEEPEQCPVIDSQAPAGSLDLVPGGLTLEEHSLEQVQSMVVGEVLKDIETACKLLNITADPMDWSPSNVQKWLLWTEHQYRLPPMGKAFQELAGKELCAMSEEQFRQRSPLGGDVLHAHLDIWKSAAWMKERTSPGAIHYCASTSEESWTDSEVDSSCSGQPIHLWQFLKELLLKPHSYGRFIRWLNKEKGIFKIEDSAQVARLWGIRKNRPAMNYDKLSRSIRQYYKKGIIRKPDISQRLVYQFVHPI
Method in brief: as §1

ETV7 = biological target: T11, ETV7 (Homo sapiens, UniProt Q9Y603 1-341)
T11 sequence: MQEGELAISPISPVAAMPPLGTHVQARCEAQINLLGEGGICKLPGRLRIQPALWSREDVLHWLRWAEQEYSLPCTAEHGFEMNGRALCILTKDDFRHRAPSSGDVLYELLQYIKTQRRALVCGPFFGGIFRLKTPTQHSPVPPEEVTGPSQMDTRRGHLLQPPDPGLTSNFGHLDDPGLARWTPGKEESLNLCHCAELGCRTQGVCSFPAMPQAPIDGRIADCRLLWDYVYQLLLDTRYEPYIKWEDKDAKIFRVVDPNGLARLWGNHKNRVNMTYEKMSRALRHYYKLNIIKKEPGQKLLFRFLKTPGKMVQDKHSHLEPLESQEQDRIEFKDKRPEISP
Method in brief: as §1

ETV3 = biological target: T12, ETV3 (Homo sapiens, UniProt P41162-2 1-143)
T12 sequence: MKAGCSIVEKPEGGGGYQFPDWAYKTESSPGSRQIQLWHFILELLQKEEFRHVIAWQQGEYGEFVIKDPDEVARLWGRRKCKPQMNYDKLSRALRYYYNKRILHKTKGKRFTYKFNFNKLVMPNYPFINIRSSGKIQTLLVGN
Method in brief: as §1

Sequence of ETV1 (P50549 whole entry): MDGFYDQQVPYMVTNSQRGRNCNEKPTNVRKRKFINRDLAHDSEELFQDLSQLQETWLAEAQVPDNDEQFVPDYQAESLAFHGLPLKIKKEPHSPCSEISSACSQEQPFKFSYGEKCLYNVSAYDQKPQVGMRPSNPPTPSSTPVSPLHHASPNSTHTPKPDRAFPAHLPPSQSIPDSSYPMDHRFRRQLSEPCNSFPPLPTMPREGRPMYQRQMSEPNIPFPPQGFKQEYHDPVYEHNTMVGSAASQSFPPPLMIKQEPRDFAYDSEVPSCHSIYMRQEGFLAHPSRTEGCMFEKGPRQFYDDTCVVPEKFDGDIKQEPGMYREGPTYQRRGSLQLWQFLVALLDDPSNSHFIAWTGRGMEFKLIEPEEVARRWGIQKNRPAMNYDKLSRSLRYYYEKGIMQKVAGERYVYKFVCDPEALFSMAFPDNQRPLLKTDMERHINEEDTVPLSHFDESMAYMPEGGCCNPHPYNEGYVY
Sequence of ELF4 (Q99607 whole entry): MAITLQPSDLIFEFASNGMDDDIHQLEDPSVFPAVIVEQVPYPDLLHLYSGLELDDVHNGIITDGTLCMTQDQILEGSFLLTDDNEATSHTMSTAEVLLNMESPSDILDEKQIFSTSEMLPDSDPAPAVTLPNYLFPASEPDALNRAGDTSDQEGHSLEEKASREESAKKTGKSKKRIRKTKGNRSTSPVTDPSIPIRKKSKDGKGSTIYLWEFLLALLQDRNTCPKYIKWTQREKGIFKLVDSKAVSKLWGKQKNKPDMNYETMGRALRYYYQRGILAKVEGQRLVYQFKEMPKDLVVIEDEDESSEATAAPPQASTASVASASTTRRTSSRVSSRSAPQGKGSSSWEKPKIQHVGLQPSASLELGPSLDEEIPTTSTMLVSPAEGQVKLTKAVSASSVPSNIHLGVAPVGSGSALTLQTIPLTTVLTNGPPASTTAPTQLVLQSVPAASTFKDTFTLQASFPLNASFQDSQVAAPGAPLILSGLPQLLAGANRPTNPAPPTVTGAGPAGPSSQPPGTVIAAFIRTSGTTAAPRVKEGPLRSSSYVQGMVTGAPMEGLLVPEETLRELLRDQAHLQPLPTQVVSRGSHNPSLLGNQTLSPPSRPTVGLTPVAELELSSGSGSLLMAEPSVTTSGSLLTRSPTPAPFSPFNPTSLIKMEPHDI
Sequence of SPIB (Q01892 whole entry): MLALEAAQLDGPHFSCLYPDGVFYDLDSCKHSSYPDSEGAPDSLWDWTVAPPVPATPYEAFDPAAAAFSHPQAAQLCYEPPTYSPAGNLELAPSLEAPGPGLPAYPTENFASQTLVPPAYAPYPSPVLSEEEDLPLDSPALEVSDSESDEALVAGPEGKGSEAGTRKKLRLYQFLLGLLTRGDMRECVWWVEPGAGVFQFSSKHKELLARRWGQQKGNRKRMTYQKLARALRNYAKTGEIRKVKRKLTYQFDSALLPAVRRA
Sequence of ELF1 (P32519 whole entry): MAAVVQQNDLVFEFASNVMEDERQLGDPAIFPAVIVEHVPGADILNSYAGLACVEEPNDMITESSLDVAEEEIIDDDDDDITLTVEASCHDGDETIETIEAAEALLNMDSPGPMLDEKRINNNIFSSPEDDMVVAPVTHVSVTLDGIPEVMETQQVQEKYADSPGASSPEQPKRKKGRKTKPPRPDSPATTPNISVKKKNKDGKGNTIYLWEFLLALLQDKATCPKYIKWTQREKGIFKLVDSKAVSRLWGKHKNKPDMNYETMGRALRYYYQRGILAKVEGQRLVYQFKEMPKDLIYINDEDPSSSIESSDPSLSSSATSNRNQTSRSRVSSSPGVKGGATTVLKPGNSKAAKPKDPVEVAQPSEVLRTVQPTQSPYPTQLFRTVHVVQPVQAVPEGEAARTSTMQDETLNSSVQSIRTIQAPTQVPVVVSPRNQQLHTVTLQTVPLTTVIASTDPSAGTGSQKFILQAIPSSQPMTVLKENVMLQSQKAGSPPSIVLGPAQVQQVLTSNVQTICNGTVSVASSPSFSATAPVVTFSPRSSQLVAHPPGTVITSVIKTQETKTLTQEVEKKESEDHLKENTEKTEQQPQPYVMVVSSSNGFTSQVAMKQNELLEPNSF
Sequence of ETV5 (P41161 whole entry): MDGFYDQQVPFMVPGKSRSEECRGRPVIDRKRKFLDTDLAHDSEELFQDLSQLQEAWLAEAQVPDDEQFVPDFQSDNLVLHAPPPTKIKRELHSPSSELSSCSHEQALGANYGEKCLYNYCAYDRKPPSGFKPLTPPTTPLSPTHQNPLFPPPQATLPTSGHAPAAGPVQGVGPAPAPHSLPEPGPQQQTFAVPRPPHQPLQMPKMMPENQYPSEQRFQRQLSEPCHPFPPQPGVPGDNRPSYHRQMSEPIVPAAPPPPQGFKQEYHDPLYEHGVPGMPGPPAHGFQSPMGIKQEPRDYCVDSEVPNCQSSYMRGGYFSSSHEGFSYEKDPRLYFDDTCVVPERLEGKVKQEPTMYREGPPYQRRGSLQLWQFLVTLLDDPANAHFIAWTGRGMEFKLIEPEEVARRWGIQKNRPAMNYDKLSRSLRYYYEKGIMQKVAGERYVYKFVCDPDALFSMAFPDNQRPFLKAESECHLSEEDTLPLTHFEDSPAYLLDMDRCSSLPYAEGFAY

In the case of TGCAGC, the binding signal (ELK1) was 1.07 fold enrichment (6-mer frequency, TF over GST control), the binding signal (GABPA) was 1.16 fold enrichment (6-mer frequency, TF over GST control) and the binding signal (ERG) was 1.06 fold enrichment (6-mer frequency, TF over GST control). The binding signal (ELF1) was 1.09 fold enrichment (6-mer frequency, TF over GST control), the binding signal (EHF) was 1.09 fold enrichment (6-mer frequency, TF over GST control) and the binding signal (SPI1) was 1.02 fold enrichment (6-mer frequency, TF over GST control). The binding signal (SPIB) was 1.17 fold enrichment (6-mer frequency, TF over GST control), the binding signal (FEV) was 1.08 fold enrichment (6-mer frequency, TF over GST control) and the binding signal (ETV5) was 1.03 fold enrichment (6-mer frequency, TF over GST control). For the same sequence, the binding signal (ELF4) was 1.1 fold enrichment (6-mer frequency, TF over GST control), the binding signal (ELK4) was 1.15 fold enrichment (6-mer frequency, TF over GST control) and the binding signal (ETV1) was 1.02 fold enrichment (6-mer frequency, TF over GST control). The binding signal (ERF) was 1.13 fold enrichment (6-mer frequency, TF over GST control), the binding signal (ETV3L) was 1.07 fold enrichment (6-mer frequency, TF over GST control) and the binding signal (ETS2) was 1.1 fold enrichment (6-mer frequency, TF over GST control). The binding signal (SPDEF) was 1.15 fold enrichment (6-mer frequency, TF over GST control), the binding signal (ETV7) was 1.04 fold enrichment (6-mer frequency, TF over GST control) and the binding signal (ETV3) was 1.05 fold enrichment (6-mer frequency, TF over GST control).
